Here are results for 40 molecules from PubChem BioAssay.

The inhibition is the relative decrease from the control value, in per cent.

Activity calls are given as the source filed them. Cut-off read from the data, not from the text of the source: active = inhibition above about 25%; inactive = the rest.

This assay can be described thus: repression of VP16-driven luciferase reporter – cell-based, luminescence, high throughput, counter-screen for SRC1 inhibitor project (AID 588824). The settings on record: cell-based VP16 transactivation luciferase luminescence; at 3.6 µM; active compounds read high. In general terms: Reporter assays use an easily measured gene product as a stand-in for the process of interest.
On to `Cc1cc(C(=O)CN2C(=O)c3ccccc3S2(=O)=O)c(C)n1C(C)C`, for which the inhibition was 12.9% (inactive).
Turning to `O=C(CCCN1C(=O)/C(=C/c2ccccc2Cl)SC1=S)NNC(=O)c1ccncc1`, the inhibition is 10.8% (inactive).
The figure for `Cc1ccc2nc(C(F)(F)F)c(C#N)c(N)c2c1` is 2.5% (inactive); for `CCCC(=O)N1CCN(c2ccc(NC(=O)c3cc4ccccc4o3)cc2Cl)CC1` it is 6.71% (inactive).
In the case of `O=C(CCCN1C(=O)/C(=C/c2ccccc2Cl)SC1=S)NNC(=O)c1ccc(Cl)cc1Cl` it was 33% (active).
The figure for `c1cc2c(cc1C1=NNC(=NC3CC3)SC1)OCCO2` is 38% (active); for `O=C1C=CC(=C(c2ccc(O)cc2)c2ccc(O)cc2)C=C1` it is 46.8% (active).
Turning to `CC1=C(C(=O)OCc2ccc3c(c2)OCO3)C(c2ccc(Cl)cc2)NC(=O)N1` (stereo not given), the inhibition was 74.8% (active).
As for `COc1ccc(-c2cc3nc(C)n(N)c(=O)c3s2)cc1`, the inhibition was 39.4% (active).
Regarding `COc1ccc(-c2cc(=O)oc3c(C)c(O)ccc23)cc1`, the inhibition is 26.4% (active).
Regarding `O=C(CCl)N(C1CCCC1)C1CCS(=O)(=O)C1` (stereo not given), the inhibition is 38.2% (active).
For the molecule `O=[N+]([O-])c1ccc2ncnc(N3CCN(Cc4ccc5c(c4)OCO5)CC3)c2c1`, the inhibition is 64.9% (active).
For `CCOc1ccc(/C=C2\SC(=S)N(CCC(=O)O)C2=O)cc1`, the inhibition was -38.8% (inactive).
`CCCN(CC(=O)Nc1ccccc1C)C(=O)CCl`: the inhibition is 53.4% (active).
Take `Cc1nn(C(C)(C)C)c(C)c1/C=N/OC(=O)Nc1ccc(Cl)c(Cl)c1`: the inhibition was 12% (inactive).
Consider `C=CCN(CC=C)c1ncnc2[nH]ncc12`, for which the inhibition was 45.2% (active).
Take `CC(=O)c1ccc(-n2c(C)c(C(C)=O)c3cc(O)ccc32)cc1`: the inhibition is 46.7% (active).
With `Nc1ncc([N+](=O)[O-])c(N2CCCCCC2)n1`, the inhibition is 51.2% (active).
In the case of `COCC(C)n1c(C)cc(C(=O)COC(=O)c2cccn2C)c1C` (stereo not given) it was -61% (inactive); in that of `NC(=O)c1sc2nc3c(c(-c4cccs4)c2c1N)CCCCC3`, 65% (active); in that of `COc1ccc(-c2cncnc2-c2ccc(OC)cc2O)cc1`, 35% (active).
The figure for `COc1ccc2ncn(-c3ccccc3)c2c1` is 23.7% (inactive); for `Cc1[nH]nc2ncc(C(=O)c3ccccc3O)cc12` it is 48.9% (active); for `Cc1c([N+](=O)[O-])c2ccc(O)cc2n1-c1ccccc1` it is 30.1% (active).
In the case of `CC1(Cc2cccc(F)c2)C(=O)Nc2ccc(-c3cccnc3)cc21` (stereo not given) it was 49% (active); in that of `O=C(NC1CCCCC1)C(c1cccnc1)N(C(=O)CCl)c1cccc(Cl)c1` (stereo not given), 17.5% (inactive); in that of `Cc1ccc(S(=O)(=O)c2ccc([N+](=O)[O-])cn2)cc1`, -32.7% (inactive).
On to `CCn1c2ccccc2c2cnc(N=CN(C)C)c(C#N)c21`, for which the inhibition is 21.4% (inactive).
For `COc1ccc(Nc2ccnc3ccccc23)cc1`, the inhibition is 26.4% (active).
Consider `COc1ccc(C2=Nn3c(nnc3-c3ccncc3)SC2)cc1`, for which the inhibition is 37% (active).
Regarding `COc1ccc(-n2c(C)c(C(C)=O)c3cc(O)ccc32)cc1`, the inhibition was 56.6% (active).
For the molecule `Cc1ccc(OCC(=O)c2cc(C)n(Cc3cccs3)c2C)c([N+](=O)[O-])n1`, the inhibition is 14.2% (inactive).
In the case of `O=C(CCl)N1N=C(c2ccco2)CC1c1ccco1` (stereo not given) it was 4.7% (inactive).
The figure for `CC1(C)Cc2c(ccc3ccccc23)C(=O)N1` is 23.7% (inactive); for `OCCCNc1ncnc2scc(-c3ccc(Cl)cc3)c12` it is 39.2% (active); for `Cc1ccccc1C(=O)N1CCN(c2ccc(NC(=O)c3ccc4c(c3)OCCO4)cc2)CC1` it is 41.5% (active).
On to `C=C1C(=O)[C@@]23[C@H](O)C[C@@H]4C(C)(C)CC[C@H](O)[C@@]4(C)[C@@H]2CC[C@@H]1[C@H]3O`, for which the inhibition was 46.2% (active).
The figure for `N#CC(C#N)c1ccnc2ccccc12` is 38.3% (active); for `CCCCN(c1ccccc1)c1ncnc(N)c1[N+](=O)[O-]` it is 48.5% (active); for `CCOC(=O)c1cccc2c1-c1ccccc1/C2=N/O` it is 23.2% (inactive).
